Source: PubChem BioAssay AID1159580 (chemical genetic matrix, 2015)
The campaign covered roughly 5,500 compounds. About 2,000 (36%) were called active. Another 18% or so got no clear call; they are omitted. Rule as the data show it: active = normalized growth mostly below about 0.91 (no sharp cut-off); inconclusive = no clear call, values can overlap the other calls; inactive = mostly above about 0.92. The list shows a part of the results.

Experiment: chemical genetic growth profiling, strain panel (AID 1159580);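 also: tested at 20 µM; growth read once vehicle control cultures reached saturation at 30 °C; 1 = growth at the plate median or of vehicle wells; lower values mean less growth of the strain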
Settings: S. cerevisiae deletion strains, growth OD

Measured: normalized growth

COc1ccc(CCN(C)CCCC(C#N)(c2cc(OC)c(OC)c(OC)c2)C(C)C)cc1OC (stereo not given)
inactive: locus YAL040C, strain CLN3, active compounds read low 1.01 | locus YCL061C, strain MRC1 (second series), active compounds read low 0.995 | locus YDR150W, strain NUM1, active compounds read low 1.01 | locus YDR363W, strain ESC2, active compounds read low 0.97 | locus YER002W, strain NOP16, active compounds read low 1.03 | locus YGR078C, strain PAC10, active compounds read low 1.03 | locus YJR075W, strain HOC1, active compounds read low 1 | locus YMR307W, strain GAS1, active compounds read low 1.02 | locus YNL153C, strain GIM3, active compounds read low 1.02 | locus YNL175C, strain NOP13, active compounds read low 1.01 | locus YNL197C, strain WHI3, active compounds read low 1.01 | locus YNL224C, strain SQS1, active compounds read low 1.01 | locus YOR083W, strain WHI5 (second series), active compounds read low 1 | locus YPL055C, strain LGE1, active compounds read low 1 | locus YPL241C, strain CIN2, active compounds read low 1.01
